These results are taken from ChEMBL document CHEMBL3988442, “University of Dundee, Small-Polar-MMV Screening Library” (2021).

Holding throughout (type): functional
Common to all, as to set-up: scale not given: direction of the effect not stated beside the values
Settings in all cases: 30 µM

Assay [1] deals with T1, Aspartate--tRNA(Asp/Asn) ligase (Mycobacterium tuberculosis (strain ATCC 25618 / H37Rv)) (UniProt P9WFW3).
T1 sequence (whole entry): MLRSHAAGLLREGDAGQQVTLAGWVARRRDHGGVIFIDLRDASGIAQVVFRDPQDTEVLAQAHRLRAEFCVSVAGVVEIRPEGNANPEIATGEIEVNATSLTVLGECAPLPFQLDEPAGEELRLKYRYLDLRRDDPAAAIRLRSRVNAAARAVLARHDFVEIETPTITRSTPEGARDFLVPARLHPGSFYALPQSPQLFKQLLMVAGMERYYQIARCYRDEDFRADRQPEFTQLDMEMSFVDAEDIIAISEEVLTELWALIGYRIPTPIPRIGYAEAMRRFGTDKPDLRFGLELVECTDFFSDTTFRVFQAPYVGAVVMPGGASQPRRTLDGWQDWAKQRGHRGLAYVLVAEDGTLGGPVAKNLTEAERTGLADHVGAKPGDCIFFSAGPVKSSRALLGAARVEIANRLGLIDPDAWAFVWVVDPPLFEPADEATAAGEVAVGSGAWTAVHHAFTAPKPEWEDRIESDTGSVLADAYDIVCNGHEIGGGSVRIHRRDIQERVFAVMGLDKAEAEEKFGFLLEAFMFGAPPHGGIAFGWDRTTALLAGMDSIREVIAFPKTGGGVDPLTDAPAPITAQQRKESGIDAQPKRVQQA
Nature of the assay: Assay for Asp RNA synthetase-1 from Mycobacterium tuberculosis.

For assay [2], the target named is Shiga toxin 2 (Escherichia coli O157:H7) (UniProt P09385+P09386). Nature of the assay: E. coli 0.157:H7 Shiga Toxin SOP - stx2 screening assay.
The target of assay [3] is AMP-activated protein kinase, AMPK (Homo sapiens) (UniProt P54646+O43741+P54619+Q9UGJ0+Q9Y478+Q13131+Q9UGI9). In words: AMP-dependent Kinase enzyme assay. An in vitro enzyme assay that detects ADP turnover that is directly proportional to AMPK activity. This uses naive AMPK that is activated during the assay with MK-8722.

On to `Cc1ncccc1NC(=O)C1=NOC2(CCN(Cc3nccs3)C2)C1` (configuration not stated), for which the Percent Effect is 10.6% in assay [1] and -15.4% in assay [2]. Turning to `O=C1N(c2ccc(F)cc2)Cc2nc(=O)n(Cc3cccc(Cl)c3)n21`, the Percent Effect in assay [1] was 0.784%; in assay [2] it was -12.3%. Regarding `Cc1nc(CC(=O)N2CCCC(N(C)Cc3ccccc3)C2)cs1` (configuration not stated), in assay [3], the Percent Effect turned out to be 6.8%.

With `C[C@@H]1CN(C(=O)c2ccsc2)C[C@]12CCN(c1ccsc1)C2=O`, the values for the Percent Effect in assay [1] and in assay [2] were -1.75% and 1.46%, respectively. `CC(C)(C)c1cc(=O)[nH]c(C2(N)CCCCC2)n1`: the Percent Effect in assay [3] worked out at 2.04%. Take `c1cnc(N2C[C@@H]3CC[C@H](C2)N(Cc2ccsc2)C3)nc1`: in assay [3], the Percent Effect was 8.4%. Consider `Cc1c(C)n(Cc2ccccn2)c2nc3c(c(N)c12)CCCC3`, for which the figures for the Percent Effect in assay [1] and in assay [2] were -2.53% and -3.33%, respectively. Consider `COCC(=O)N1CC[C@@H]2CN(Cc3cccc(Cl)c3)S(=O)(=O)[C@@H]2CC1`, for which the Percent Effect in assay [1] is 3.55%; in assay [2], -12.7%. In the case of `CNC(=O)[C@@]12CCC3(CCN(S(C)(=O)=O)CC3)[C@@H]1CN(S(C)(=O)=O)C2`, the Percent Effect is 0.0987% in assay [1] and -5.23% in assay [2]. Consider `O=C(CCc1ccc(=O)[nH]n1)N1CCCC(COc2ccc(F)cc2)C1` (configuration not stated), for which the Percent Effect in assay [1] was 3.84%; in assay [2] it was 6.15%.

On to `CCn1nc(C)c2ncnc(NCC(=O)N3CCOCC3)c21`, for which the figures for the Percent Effect in assay [1] and in assay [2] were -3.08% and -16.4%, respectively. Consider `O=C(N[C@H]1COC[C@@H]1N1CCCC1)c1csc(-c2cccs2)n1`, for which the Percent Effect in assay [3] was found to be 2.31%.

As for `Cc1nc(C)c(CC(=O)N2CCCN(CC3CC3)C(C(C)C)C2)c(=O)[nH]1` (configuration not stated), the Percent Effect in assay [3] was -7.23%. For `CCc1nnc(CN2CCN(C(=O)c3cc4ccccc4[nH]3)CC2)o1`, the Percent Effect is -2.68% in assay [1] and 8.5% in assay [2]. Turning to `O=C(c1ccnc(-n2cnnc2)c1)N1CCCC2(CCNC2)C1` (configuration not stated), in assay [3], the Percent Effect is -3.71%. In the case of `COc1c(CNCc2ccnc(N3CCCC3)c2)c(C)nn1C`, the Percent Effect in assay [1] was 2.34%; in assay [2] it was -55.3%. Regarding `CC(C)c1nccn1C1CCCN(C(=O)c2cccc3c2OCO3)C1` (configuration not stated), the Percent Effect in assay [1] is 0.582%; in assay [2] it was -1.21%. In the same order, the values of `Cc1nccn1C1CCCN(C(=O)c2ccc3c(c2)COC3)C1` (configuration not stated) are -1.72% and -16.7%. The like results for `CNCC(=O)N1CC(c2cc(Nc3ncccn3)nc(C)n2)C1` were, in that order, -3.19% and -3.14%. Turning to `O=C(N[C@@H]1CN(c2ncccn2)C[C@@H]2CCCO[C@@H]21)c1cnccn1`, the Percent Effect in assay [1] was 4.51%; in assay [2], -15.4%. On to `Cn1cc(C2CCCN2C(=O)c2ccc(Br)o2)cn1` (configuration not stated), for which the Percent Effect in assay [1] is -1.8%; in assay [2] it was 28.5%.

For the molecule `Cc1csc2ncc(-c3ccnc(N4CCN(C)CC4)n3)c(=O)n12`, the Percent Effect in assay [1] is 1.78%; in assay [2], -20.6%. In the case of `Cc1cc(NCCc2c[nH]cn2)nc(-c2cccnc2)n1`, the Percent Effect in assay [3] came out at 1.96%. As to `CC(C)NC(=O)N1C[C@H]2C[C@H](C(=O)NCc3ccccc3)[C@@H](C1)O2`, the Percent Effect was determined as 2.3% in assay [1] and 1.68% in assay [2]. In the case of `CCc1nccn1C1CCCN(C(=O)CCCNc2ncccn2)C1` (configuration not stated), the Percent Effect in assay [1] is -4.79%; in assay [2] it was 8.61%. As for `Cn1cc(C2=CCN(CCC(=O)NCc3ccc(Cl)cc3)CC2)cn1`, the Percent Effect in assay [3] was found to be 6.44%.

With `O=C(CS(=O)(=O)c1ccccc1Cl)NC1CCCCNC1=O` (configuration not stated), the Percent Effect in assay [1] is -8.65%; in assay [2] it was 4.72%.

Consider `Cc1cccc(CC(=O)N2CCCC(N(C)CCCN(C)C)C2)c1` (configuration not stated), for which, in assay [3], the Percent Effect is 6.04%.
